LmPK inh = blocks Leishmania mexicana pyruvate kinase activity. purified LmPK, Kinase-Glo ATP luminescence, 1 h. 290,000 compounds, 0.37% hits. AID 1721. Potency, µM (highest dose often 57.5 µM), without a hit: at the highest dose activity change, negative = inhibition, hits mostly inhibitors. Q27686; further: potency means the concentration at half of the fitted maximal effect; on the % scale 0 is the no-effect control and ±100 the full control effect
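0.1 nM LmPK, 0.5 mM PEP, 0.1 mM ADP; 50 mM imidazole pH 7.2, 7 mM MgCl2, 50 mM KCl; 1 h RT. Kinase-Glo luminescence readout, normalized to no-enzyme (full inhibition) and uninhibited wells.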
RE007 growth inh = less growth of the S. pombe RE007 Vpr strain | 360,000 compounds, 0.21% hits | Potency, µM (doses to about 92.2 µM), inactives show at the highest dose activity change, negative = less growth, hits mostly inhibitors | S. pombe RE007 Vpr strain, BacTiter-Glo ATP luminescence, 24 h; active means well fitted falling curve with a large enough effect; inconclusive means small, poorly fitted or top-dose-only effect; inactive means no such curve, though single readings can be large or run the other way; further: potency means the concentration at half of the fitted maximal effect; on the % scale 0 is the no-effect control and ±100 the full control effect; nearly all actives have a fitted effect of over 50% in size
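Fission yeast strain RE007, carrying one chromosomally integrated HIV-1 vpr copy, was seeded at OD 0.01 in PMG+AL medium with 23 nL pinned compound. After 24 h at 30 °C and 99% humidity, viability was read by BacTiter-Glo luminescence.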
Tb PYK inh = T. brucei pyruvate kinase inhibition; Q57TT1; TbPYK enzyme, Kinase-Glo Plus ATP luminescence, 45 min; Potency, µM (highest dose often 76.8 µM), without a hit: at the top dose activity, negative = inhibition, actives largely listed as inhibitors; 410,000 compounds, 0.12% hits; AID 624173; further: potency means the concentration at half of the fitted maximal effect; on the % scale 0 is the no-effect control and ±100 the full control effect; nearly all actives have a fitted effect of over 50% in size
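Luminescence from Kinase-Glo Plus, added after a 45-minute room-temperature reaction, served as the end-point read-out. The enzyme and substrate were preincubated with compound before ADP (130 uM final) initiated turnover. Concentration-effect curves came from normalized qHTS data.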
Shiga inhibitor = inhibitors of Shiga toxin in Vero cells. Vero cells, Shiga toxin protein synthesis inhibition reporter. inhibition, % at 38.7 µM. 290,000 compounds, 9.2% hits; in the data active means inhibition mostly above about 28%, no sharp cut-off; inactive means mostly below about 43%; further: 0% is about no effect
Giardia FBPA inh = inhibitors of Giardia lamblia fructose-1,6-bisphosphate aldolase. Potency, µM (titrated, usually from 59.6 µM), without a hit: top-dose activity, negative = inhibition, usual class: inhibitors. purified Giardia FBPA. 290,000 compounds, 0.71% hits; further: potency means the concentration at half of the fitted maximal effect; on the % scale 0 is the no-effect control and ±100 the full control effect; nearly all actives have a fitted effect of over 55% in size
Target sequence (A8B2U2 whole entry, looked up): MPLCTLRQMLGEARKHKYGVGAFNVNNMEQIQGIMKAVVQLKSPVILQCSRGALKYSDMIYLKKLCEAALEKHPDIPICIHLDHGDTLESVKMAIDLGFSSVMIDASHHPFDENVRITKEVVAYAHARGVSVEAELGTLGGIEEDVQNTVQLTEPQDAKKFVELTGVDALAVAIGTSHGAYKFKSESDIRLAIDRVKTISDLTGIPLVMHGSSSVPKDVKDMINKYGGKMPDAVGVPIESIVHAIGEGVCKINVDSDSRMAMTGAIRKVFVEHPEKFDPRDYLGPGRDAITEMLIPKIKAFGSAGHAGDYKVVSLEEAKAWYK
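Giardia FBPA (40 nM reagent) was preincubated 10 min at RT with compound (up to 57.5 uM final), then substrate plus GAPDH/TPI/NAD/arsenate coupling system with diaphorase/resazurin was added; resorufin fluorescence (525/598 nm) was read after 20 min.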
Cycloheximide cs = affects cycloheximide protein synthesis inhibition readout, counter-screen; cell reporter, cycloheximide protein synthesis inhibition counterscreen; max response, %; 300,000 compounds, 12% hits; AID 2314; in the data active means max response mostly above about 13%, no sharp cut-off; inactive means mostly below about 14%; further: read at 38.3 µM for the half of the compounds with a filed dose; 0% is about no effect
* = called active by the depositor; u = inconclusive; x = no result shown; + = active, no number; [ ] = dose if it differs, or a comment. Many of the other results were omitted from the sample, so hits are more common in it than they were. Unless noted, the call rests on the fitted dose curve; in most records, active means well fitted curve in the direction sought with a large enough effect; inconclusive means small, poorly fitted or top-dose-only effect, or another doubt; inactive means no such curve, though single readings can be large; an effect the other way counts as inactive or inconclusive.

SMILES	LmPK inh	RE007 growth inh	Tb PYK inh	Shiga inhibitor	Giardia FBPA inh	Cycloheximide cs
Cc1onc(NC(=O)NC(=O)c2ccccc2F)c1Br	-7%	8%	-3%	37	x	21*
COc1cc(OC)cc(-n2c(=O)c3sccc3n(Cc3ccc(F)cc3)c2=O)c1	x	x	2%	x	x	x
Cc1ccc(-n2c(C)nc3c(cnn3-c3ccccc3)c2=O)cc1	x	x	3%	x	x	x
Cc1ccc(Cn2nc(C)cc2C(=O)Nc2ccccc2Cl)cc1	-1%	4%	-1%	147*	8%	59*
Cc1nnc(SCc2ccc(F)cc2)s1	-7%	0%	-4%	55*	0%	28*
CCOC(=O)C1=C(CS(=O)(=O)c2ccc(F)c(C)c2)NC(=O)NC1c1ccccc1OC (configuration not stated)	x	x	-2%	x	x	x
COc1cccc(-c2nc(CS(=O)(=O)CC(=O)Nc3c(C)cc(C)cc3C)c(C)o2)c1	x	x	-1%	x	x	x
CC(=O)CCc1c(C)c2cc(C)ccc2[nH]c1=O	2%	-5%	-7%	48	5%	33*
CCn1c(C)c(C2N3CC4(C)CN2CC(CC)(C3)C4=O)c2ccccc21 (configuration not stated)	x	x	-18%	x	x	x
CCCC(=O)Nc1nc(-c2ccccc2)ns1	7%	-11%	6%	28*	-3%	86*
Cc1csc(SCC(=O)Nc2ccc3c(c2)OCCO3)n1	-2%	15%	-4%	75*	-1%	42*
Cc1ccc(CCNC(=O)C2CCN(S(=O)(=O)c3ccc4c(c3)NC(=O)C(C)S4)CC2)cc1 (configuration not stated)	4%	7%	-2%	2	-5%	-2
COc1ccc(Nc2cc(C)c3ccccc3n2)cc1	2%	-23%	2%	103*	-25%	41*
CC(C)(C)OC(=O)N1CCC(c2c(C(=O)NCc3ccccn3)cnn2-c2ccccc2)CC1	x	x	-1%[15.4 µM]	x	x	x
COc1cccc(/C=N/NC(=O)CC(C)O)c1OC/C=C/c1ccccc1 (configuration not stated)	-3%	1%	3%	23	-3%	4
COc1ccccc1/C=N/NC(=O)c1sc(C)nc1C	-4%	-16%	-3%	15	0%	2
Cc1ccn2c(NCc3ccccc3)c(-c3cccs3)nc2c1	-10%	u	-23%	55*	-12%	30*
O=C(COC(=O)c1ccc(S(=O)(=O)NCc2ccco2)cc1)Nc1ncc(Cl)cc1Cl	4%	u	-1%	8	-3%	-4
O=C(NCc1ccc(F)cc1)N1CCc2ccccc2C1	-6%	29%	1%	69	2%	36*
COc1ccc2c(c1)C(=NN)c1cc(OC)ccc1-2	4%	-8%	-16%	85	x	45*
CCOc1ccc(C(=O)N(CC)CC(=O)Nc2ccc3c(c2)OCCO3)cc1	x	7%	-3%	x	x	x
Cc1ccc(S(=O)(=O)Nc2cccc3ccc[n+](C)c23)cc1	x	x	x	-5	-27%	-2
C=CCOC(=O)CCCC(=O)NC1CCCCC1	-3%	8%	1%	+	0%	8
Cc1csc(NC(=O)c2ccc(C(=O)Nc3nc(C)cs3)cc2)n1	-25%	x	x	-6	2%	7
CC1(C)CC(NCc2cccc([N+](=O)[O-])c2)CC(C)(C)N1	2%	-16%	3%	36	6%	17*
SMILES	LmPK inh	RE007 growth inh	Tb PYK inh	Shiga inhibitor	Giardia FBPA inh	Cycloheximide cs
CC1CCC(NC(=O)C2COc3ccccc3O2)CC1 (configuration not stated)	x	-13%	-3%	x	x	x
COc1ccc(NC(=O)Nc2ccc(C(C)C)cc2)cc1	0%	-18%	3%	58*	-10%	19*
Cc1nc2ccc(NC(=S)NC(C)C)cc2nc1C	-2%	-5%	-3%	12	u	20*
COc1cccc(N2CCN(C(=O)c3cnc4c(-c5ccc(F)cc5)c(C)nn4c3C)CC2)c1	x	x	-7%	x	x	x
COc1ccc(C/C(C)=N\NC(=O)c2c[nH]c3ccccc23)cc1OC	-1%	11%	-4%	71*	-3%	29*
O=C(N/N=C/c1ccc(N2CCOCC2)s1)c1ccccc1Cl	-5%	-7%	-16%	109*	-7%	34*
Cc1ccc2c(c1)N(C(=O)N1CCC(C(=O)NCCC3=CCCCC3)CC1)CC(C)O2 (configuration not stated)	x	x	-1%	x	x	x
CCc1ccc2oc(C(=O)Nc3nonc3CC)c(C)c2c1	10%	0%	0%	53*	-1%	59*
CCOCC(=O)Nc1nc2ccc(OC)cc2s1	u	-21%	-23%	67*	-3%	53*
C[C@](O)(C(=O)Nc1ccc(S(=O)(=O)c2ccccc2)cc1)C(F)(F)F	x	x	x	x	14%	x
Cc1nc2cc(Cl)c(Cl)cc2n1-c1ccccn1	x	-27%	2%	x	x	x
COc1ccccc1-n1cc(CN2CCN(CC=C(C)C)C(CCO)C2)cn1 (configuration not stated)	-2%	4%	-4%	4	4%	-1
CC(CC(c1ccccc1)c1ccccc1)NC(C)(C)C (configuration not stated)	x	x	0%	x	x	x
CCc1cccc(NC(=O)CCc2c(C)nn(-c3ccc(N4CCCCC4)nn3)c2C)c1	8%	-2%	4%	95*	19%	40*
O=C(N/N=C1/CCc2ccccc21)C1CC1	-4%	-20%	2%	92*	-4%	33*
CCOC(=O)c1sc(=S)n(-c2ccc3c(c2)OCO3)c1N	1%	-5%	-26%	30	-17%	30*
CCCCN(C)C(=O)c1cc2c(s1)-c1ccccc1S(=O)(=O)C2	-2%	-4%	-11%	45	7%	21*
O=S(=O)(Nc1cccc2ccccc12)c1ccc2ccccc2c1	x	x	x	3	x	2
Cc1nc(CN(C)C(=O)c2cc(COc3c(F)cccc3F)on2)cs1	0%	-5%	-7%	13	-1%	10
O=Cc1cn(CCOc2ccccc2F)c2ccccc12	-7%	4%	-8%	49*	0%	25*
Cc1ccc(S(=O)(=O)Nc2nc(C)c(C(=O)NN)s2)cc1	8%	-18%	-5%	54*	11%	20*
CCOC(=O)c1c(NC(=O)CCN2C(=O)c3ccccc3C2=O)sc(C(=O)OC(C)C)c1C	3%	-2%	-2%	4	-2%	1
CC1(C)CC(=O)c2sc(N3CCCCC3)nc2C1	-2%	-15%	1%	92*	-1%	29*
O=C(Nc1ccccc1)Nc1ccc(Oc2cccnc2)nc1	-4%	-8%	3%	39*	0%	42*
C=CCn1c(=NC(=O)C2CCCCC2)sc2cc(NC(C)=O)ccc21	0%	1%	3%	13	1%	-2
Cc1ccccc1NC(=O)Cn1c(SCC(=O)Nc2ccc(F)cc2)nc2ccccc21	x	x	-2%	x	x	x
Oc1[nH]c2ccccc2c1C=Nc1ccc2c(c1)OCCO2	u	-4%	-18%	53	-18%	32*
